# Several values for one entry are separate records, joined by “and”; a condition that tells them apart may be missing. Identical values can stand only once. Results filed as inconclusive are left out. For some assays here: Entries with a potency or affinity are not part of this list. Some compounds were tested as several samples or in several runs, with calls that do not always agree. Activity calls are given as the source filed them.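 The calls were made as follows, unless noted: active = at least 20% inhibition of 6-phosphogluconate dehydrogenase activity; inactive = the rest.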
# Legend:
# [1] = blockers of polyQ-driven CASP3 activation – cell-based (AID 1583); settings: polyglutamine-induced caspase-3 activation, cell assay; stronger effect = higher value;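 tested at 10 µM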
# [2] = yeast 75Q aggregation reduction – 75Q-TubU reporter (AID 1593); settings: Yeast 75Q polyglutamine aggregation reporter
# [3] = restoration of touch response, mutant HTT neurons – whole organism, C. elegans mechanosensory neurons, N-terminal huntingtin (AID 1599); settings: C. elegans polyQ-huntingtin mechanosensory neurons, stronger effect = higher value
# [4] = blockers of cytochrome c efflux from mitochondria – biochemical, purified mitochondria (AID 1603); settings: stronger effect = lower value;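 also: mouse liver mitochondria challenged with calcium chloride; signal normalized to the plate average as 100%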
# [5] = polyglutamine aggregate formation blockers (AID 1604); settings: polyglutamine-induced protein aggregation inhibition assay; stronger effect = higher value; tested at 2.5 µM
# [6] = glutamate transport activators, MN-1 cells, MN-1 cell line (AID 1612); settings: MN-1 motor neuron cells, stronger effect = higher value;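 also: tested at 1 µM final; 0% = mean of DMSO vehicle wells on each plate; positive means more glutamate uptake than control and negative means less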
# [7] = GFP-Q80 aggregate reduction, neuronal-like cells, cell-based, NGF-treated PC12, GFPQ80 (AID 1614); settings: PC12 NGF-treated GFP-polyQ80 inclusion reduction;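 also: lower means fewer inclusions and 0 means no inclusions at all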
# [8] = 75Q-TubH aggregate inhibition, S. cerevisiae, yeast (AID 1616); settings: S. cerevisiae 75Q-TubH polyglutamine aggregation suppression; stronger effect = higher value
# [9] = P. berghei load reduction in hepatocytes – cell-based, HepG2, luciferase luminescence, HepG2 viability, primary screen (AID 624349; in the data active = parasite load remaining mostly below about 12%, no sharp cut-off; inactive = mostly above about 10%;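 also: 100% = mean of DMSO negative control wells on the same plate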); settings: P. berghei liver stage in HepG2, luciferase luminescence, concentration not given here; parasite load remaining: stronger effect = lower value; viability: measured here: HepG2 viability without parasites
# [10] = target: 6-phosphogluconate dehydrogenase, decarboxylating (Homo sapiens) (UniProt P52209); assay: inhibition of human phosphogluconate dehydrogenase – biochemical, recombinant enzyme, NADPH absorbance, primary screen (AID 1159550); settings: recombinant 6PGD, NADPH absorbance 341 nm; at 10 µM; stronger effect = higher value
# [11] = EMT-state selective cytotoxicity in co-culture – imaging, PC-3E GFP, TEM4-18 mCherry, primary screen (AID 1345086;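 active = compounds killing one labelled cell type while sparing the other, by normalised counts and ratio limits, not self-fluorescent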;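 as to all read-outs here: cells exposed to compound for 72 h before imaging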;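 as to red/green cell ratio (normalised): normalised mesenchymal count divided by normalised epithelial count so high means epithelial killing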); settings: PC-3E GFP / TEM4-18 mCherry co-culture, imaging cell counts, at 1 µM; for red/green cell ratio (normalised): actives lie on both sides, counts scaled to control wells, 1 = unselective
# [12] = target: Mitogen-activated protein kinase 7 (Homo sapiens) (UniProt Q13164); assay: Gal4-ERK5 driven luciferase induction – cell-based, HTS, primary screen (AID 1508626;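 active = luciferase signal above three times the same-plate solvent-only control wells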;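 also: luciferase driven by Gal4-ERK5 fusion binding five Gal4 sites before minimal TATA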); settings: HeLa Gal4-ERK5 transactivation, 18 h, at 5 µM, stronger effect = higher value
# [13] = target: ATP-dependent translocase ABCB1 (Homo sapiens) (UniProt P08183); assay: P-glycoprotein substrate transport blockade – cell-based (AID 377; in the data active = fluorescence slope change above about 50%); settings: MDR1-expressing cells, fluorescent substrate accumulation slope; stronger effect = higher value; concentration not given here
# [14] = compounds altering viability of human ES cells (AID 493140; call rule not given here;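 also: cells exposed to compounds for four days before counting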); settings: human embryonic stem cell survival screen; stronger effect = higher value
# [15] = compounds altering circadian rhythm period length – cell-based, LOPAC library, luminescence reporter (AID 2774; call rule not given here;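 also: values are relative to mean of DMSO wells on each plate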); settings: circadian reporter cells, at 7 µM, actives lie on both sides
# [16] = tested on: Hepatitis C virus NS3 helicase; assay: blockers of NS3h binding to ssDNA – biochemical, fluorescence polarization, LOPAC1280 library, primary screen (AID 687035; in the data active = inhibition above about 37%); settings: Purified HCV NS3 helicase, Cy5-dT15 ssDNA binding fluorescence polarization; stronger effect = higher value; concentration not given here
# [17] = compounds altering Cy5-DNA-NS3h complex signal – biochemical, LOPAC1280, artefact control for HCV NS3 helicase inhibitor project (AID 687037; call rule not given here); settings: Cy5-DNA-NS3h complex fluorescence interference counterscreen
# [18] = tested on: Aerobactin synthetase IucA (Klebsiella pneumoniae); assay: inhibition of K. pneumoniae IucA enzyme – biochemical, Tocris library, absorbance (AID 1345561; call rule not given here;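 also: 100% = enzyme without compound and 0% = no enzyme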); settings: purified IucA enzyme assay, absorbance (OD) read-out; stronger effect = lower value;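 tested at 8 µM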
# [19] = viability loss with induced miR-34 in A549 – imaging, A549 dox-inducible miR-34, nuclei and caspase counts, primary screen (AID 1347080;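 active = compounds whose cell count with miR-34 switched on is under 0.7 times the count with it off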); settings: A549 miR-34 inducible, Hoechst nuclei count, 48 h
# [20] = chitosan synthesis blockers in C. neoformans – flow cytometry, Cibacron Brilliant Red staining (AID 1347148; call rule not given here;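 also: compound exposure lasted three days at 37 degrees C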); settings: Cryptococcus neoformans chitosan, stronger effect = lower value; at 10 µM unless noted
# [21] = blockers of cellular phospholipid synthesis – cell-based, LOPAC library, screen 4, primary screen (AID 1347384; call rule not given here); settings: animal cells, phospholipid biosynthesis inhibition screen; at 10 µM
# [22] = galactose survival enhancers in mitochondrial complex I cybrids – cell-based, galactose medium, ATP luminescence, primary screen (AID 1645843;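 active = z-score of at least 1.8 in each of two replicates, scored against plate mean and spread of sample wells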;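 also: positive z means more ATP and so rescue of galactose-driven cybrid death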); settings: complex I mutant cybrid cells, 72 h, stronger effect = higher value
# [23] = viability loss in pontine glioma line – cell-based, SU-DIPG-XVII, MIPE5.0, CellTiter-Glo, qHTS, dose response (AID 1347060; cut-off not given, nearly all actives have AC50 up to about 26 µM;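 as to AC50: cells exposed to compound for 48 hours before viability readout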); settings: CellTiter-Glo ATP luminescence
# [24] = viability loss in pontine glioma line – cell-based, SU-DIPG-XIII, MIPE5.0, CellTiter-Glo, qHTS, dose response (AID 1347064; cut-off not given, nearly all actives have AC50 up to about 23 µM;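 also: cells exposed to compound for 48 hours before the viability read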); settings: CellTiter-Glo ATP luminescence
# [25] = viability loss in pontine glioma line – cell-based, SU-DIPG-XXV, MIPE5.0, CellTiter-Glo, qHTS, dose response (AID 1347065; cut-off not given, nearly all actives have AC50 up to about 26 µM;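 also: cells exposed to compound for 48 hours before ATP readout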); settings: CellTiter-Glo ATP luminescence
# [26] = JHH-DIPG-1 glioma cell viability, MIPE5.0 library, CellTiter-Glo luminescence, qHTS (AID 1347067; cut-off not given, nearly all actives have AC50 up to about 26 µM;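 also: cells exposed to compound for 48 hours before readout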); settings: JHH-DIPG-1 glioma viability, CellTiter-Glo ATP luminescence
# [27] = growth inhibition of DIPG cells – cell-based, MIPE5.0 library, qHTS (AID 1347068; cut-off not given, nearly all actives have IC50 up to about 30 µM;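 also: cells exposed to compound for 48 hours before viability readout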); settings: SU-DIPG-XXV viability
# [28] = target: NAD(+) hydrolase SARM1 (Homo sapiens) (UniProt Q6SZW1); assay: blocking NAD cleavage by SARM1 SAM-TIR – cell lysate, NAD-Glo luminescence (AID 1508614;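 active = compound whose remaining NAD level is above about 45 nM, limit read from the data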;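 also: higher remaining NAD means stronger inhibition of SARM1 NADase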); settings: SAM-TIR HEK293T lysate NADase, at 1 µM, stronger effect = higher value
# [29] = viability loss in pontine glioma line – cell-based, JHH-DIPG-1, MIPE4.0, CellTiter-Glo, qHTS, dose response (AID 1347062; cut-off not given, nearly all actives have AC50 up to about 27 µM); settings: JHH-DIPG-1 viability, CellTiter-Glo ATP luminescence
# [30] = viability loss in pontine glioma line – cell-based, SU-DIPG-IV, MIPE4.0, CellTiter-Glo, qHTS, dose response (AID 1347063; cut-off not given, nearly all actives have AC50 up to about 30 µM;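 also: compound exposure lasted 48 hours before the viability readout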); settings: CellTiter-Glo ATP luminescence
# [31] = growth inhibition of DIPG cells – cell-based, MIPE4.0 library, CellTiter-Glo luminescence, qHTS (AID 1347066; cut-off not given, nearly all actives have AC50 up to about 30 µM;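 also: cells exposed to compound for 48 hours before readout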); settings: SU-DIPG-VI viability, CellTiter-Glo ATP luminescence
# [32] = measured here: epithelial PC-3E GFP cell survival
# [33] = measured here: mesenchymal TEM4-18 mCherry cell survival
# [34] = stronger effect = lower value, cell number ratio, induced over uninduced
# [35] = measured here: relative caspase fold change +Dox/-Dox
# [36] = measured here: total cells with miR-34 induction, stronger effect = lower value
# [37] = measured here: total cells without miR-34 induction
# Mitogen-activated protein kinase 7 (Homo sapiens), sequence (Q13164 whole entry, looked up, the tested form may be a part): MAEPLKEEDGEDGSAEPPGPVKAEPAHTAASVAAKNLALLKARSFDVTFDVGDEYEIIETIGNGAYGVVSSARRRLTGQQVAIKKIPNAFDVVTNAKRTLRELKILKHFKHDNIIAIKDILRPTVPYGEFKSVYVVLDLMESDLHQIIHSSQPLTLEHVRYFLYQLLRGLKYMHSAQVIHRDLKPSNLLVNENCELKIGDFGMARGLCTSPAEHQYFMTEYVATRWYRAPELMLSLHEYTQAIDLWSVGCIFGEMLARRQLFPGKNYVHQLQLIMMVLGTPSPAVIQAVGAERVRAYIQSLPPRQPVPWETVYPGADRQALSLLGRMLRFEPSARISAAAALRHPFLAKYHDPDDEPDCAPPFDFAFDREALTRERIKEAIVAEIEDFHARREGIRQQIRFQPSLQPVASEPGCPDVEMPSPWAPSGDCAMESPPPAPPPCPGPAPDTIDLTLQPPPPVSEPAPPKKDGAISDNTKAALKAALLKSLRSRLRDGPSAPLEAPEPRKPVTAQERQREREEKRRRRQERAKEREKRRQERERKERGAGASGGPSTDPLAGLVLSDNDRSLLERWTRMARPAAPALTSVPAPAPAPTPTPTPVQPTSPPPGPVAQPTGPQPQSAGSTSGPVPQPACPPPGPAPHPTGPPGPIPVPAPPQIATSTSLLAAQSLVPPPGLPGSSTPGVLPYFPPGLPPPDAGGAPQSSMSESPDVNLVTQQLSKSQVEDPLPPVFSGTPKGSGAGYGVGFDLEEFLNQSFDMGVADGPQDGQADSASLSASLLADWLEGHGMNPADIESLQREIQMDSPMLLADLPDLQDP
# 6-phosphogluconate dehydrogenase, decarboxylating (Homo sapiens), sequence (P52209 whole entry, looked up): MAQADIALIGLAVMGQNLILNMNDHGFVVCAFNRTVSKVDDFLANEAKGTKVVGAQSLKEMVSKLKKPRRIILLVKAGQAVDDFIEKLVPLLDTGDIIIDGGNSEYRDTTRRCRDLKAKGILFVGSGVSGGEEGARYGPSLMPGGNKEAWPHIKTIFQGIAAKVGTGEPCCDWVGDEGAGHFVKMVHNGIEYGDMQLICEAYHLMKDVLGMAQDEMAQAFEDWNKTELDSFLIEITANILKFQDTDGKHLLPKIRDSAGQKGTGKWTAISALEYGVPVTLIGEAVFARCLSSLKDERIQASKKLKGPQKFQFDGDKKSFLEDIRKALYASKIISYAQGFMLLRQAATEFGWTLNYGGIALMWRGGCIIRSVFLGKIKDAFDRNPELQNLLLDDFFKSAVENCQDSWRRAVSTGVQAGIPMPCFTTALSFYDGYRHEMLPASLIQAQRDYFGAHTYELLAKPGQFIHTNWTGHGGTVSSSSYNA
# NAD(+) hydrolase SARM1 (Homo sapiens), sequence (Q6SZW1 whole entry, looked up): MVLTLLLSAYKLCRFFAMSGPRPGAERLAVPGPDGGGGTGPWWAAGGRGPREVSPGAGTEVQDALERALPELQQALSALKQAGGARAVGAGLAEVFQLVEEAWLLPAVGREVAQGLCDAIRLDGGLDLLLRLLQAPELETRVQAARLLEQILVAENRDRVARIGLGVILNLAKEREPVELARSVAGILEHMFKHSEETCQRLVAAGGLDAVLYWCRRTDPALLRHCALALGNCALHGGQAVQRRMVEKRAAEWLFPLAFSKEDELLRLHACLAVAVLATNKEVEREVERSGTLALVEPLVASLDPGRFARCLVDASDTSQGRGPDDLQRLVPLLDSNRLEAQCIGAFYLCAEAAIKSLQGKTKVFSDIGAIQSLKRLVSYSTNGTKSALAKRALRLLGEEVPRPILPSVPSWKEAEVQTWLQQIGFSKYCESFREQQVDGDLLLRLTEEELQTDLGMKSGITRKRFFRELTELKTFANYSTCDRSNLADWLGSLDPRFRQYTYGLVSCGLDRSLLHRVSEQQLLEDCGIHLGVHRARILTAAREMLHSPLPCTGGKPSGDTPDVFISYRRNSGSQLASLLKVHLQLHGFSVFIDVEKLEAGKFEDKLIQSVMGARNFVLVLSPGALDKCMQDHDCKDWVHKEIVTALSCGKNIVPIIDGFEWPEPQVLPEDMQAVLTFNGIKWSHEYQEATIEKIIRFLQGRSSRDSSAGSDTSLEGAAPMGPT
# ATP-dependent translocase ABCB1 (Homo sapiens), sequence (P08183 whole entry, looked up): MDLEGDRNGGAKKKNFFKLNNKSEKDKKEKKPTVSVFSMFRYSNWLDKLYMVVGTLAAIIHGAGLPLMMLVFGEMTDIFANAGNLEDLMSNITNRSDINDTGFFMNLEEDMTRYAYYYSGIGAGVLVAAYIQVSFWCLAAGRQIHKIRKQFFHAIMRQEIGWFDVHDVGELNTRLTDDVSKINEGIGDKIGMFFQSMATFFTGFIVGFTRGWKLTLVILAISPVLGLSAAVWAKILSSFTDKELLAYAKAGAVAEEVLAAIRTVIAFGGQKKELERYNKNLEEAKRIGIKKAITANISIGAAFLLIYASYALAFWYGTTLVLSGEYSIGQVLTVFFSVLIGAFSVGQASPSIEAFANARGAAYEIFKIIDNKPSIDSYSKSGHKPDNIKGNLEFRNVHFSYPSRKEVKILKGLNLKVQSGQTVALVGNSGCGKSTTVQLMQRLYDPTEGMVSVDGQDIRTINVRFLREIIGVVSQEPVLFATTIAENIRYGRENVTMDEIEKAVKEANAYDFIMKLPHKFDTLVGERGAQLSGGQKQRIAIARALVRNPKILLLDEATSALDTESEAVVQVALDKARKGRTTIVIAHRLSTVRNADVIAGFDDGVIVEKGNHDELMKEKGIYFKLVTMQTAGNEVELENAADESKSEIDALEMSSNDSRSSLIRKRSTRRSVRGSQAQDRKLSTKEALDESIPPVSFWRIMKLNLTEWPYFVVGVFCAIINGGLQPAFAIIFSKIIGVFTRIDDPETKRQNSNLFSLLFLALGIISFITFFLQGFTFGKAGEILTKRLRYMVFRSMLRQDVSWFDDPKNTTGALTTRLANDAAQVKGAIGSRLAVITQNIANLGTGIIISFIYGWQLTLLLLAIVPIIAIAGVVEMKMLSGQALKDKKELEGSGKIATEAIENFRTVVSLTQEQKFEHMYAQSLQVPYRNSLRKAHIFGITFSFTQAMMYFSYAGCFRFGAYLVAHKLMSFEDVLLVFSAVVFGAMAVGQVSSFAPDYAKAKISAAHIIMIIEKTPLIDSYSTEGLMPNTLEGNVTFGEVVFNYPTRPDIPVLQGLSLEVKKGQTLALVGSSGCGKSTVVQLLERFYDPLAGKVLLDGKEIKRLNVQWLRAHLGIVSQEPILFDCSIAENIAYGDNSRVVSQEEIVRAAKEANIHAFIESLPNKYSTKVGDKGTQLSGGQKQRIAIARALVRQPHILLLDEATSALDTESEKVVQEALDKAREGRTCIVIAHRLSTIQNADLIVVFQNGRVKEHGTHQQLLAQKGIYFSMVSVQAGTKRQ
compound,measurement,setting,value
NC1(C(=O)O)CCCC1,inhibition,[1],20.1%
same,score,[2],1.21
same,rescue above control,[3],-10.9
same,cytochrome c release ratio,[4],4.67
same,inhibition of aggregation,[5],81.6%
same,glutamate uptake change,[6],2.91%
same,inclusion score,[7],2
same,aggregation suppression score,[8],1.57
same,parasite load remaining,[9],96.4% (inactive)
same,viability,[9],69.9%
same,inhibition,[10],-12.6% (inactive)
same,red/green cell ratio (normalised),[11],0.86 (inactive)
same,normalised cell number,[11]; [32],1.24
same,normalised cell number,[11]; [33],1.06
same,luciferase signal,[12],76 AU (inactive)
COc1c(OC)c2occc2c2oc(=O)ccc12,inhibition,[1],-21%
same,score,[2],0.45
same,rescue above control,[3],5.04
same,cytochrome c release ratio,[4],1
same,inhibition of aggregation,[5],42.9%
same,glutamate uptake change,[6],-3.15%
same,inclusion score,[7],2
same,aggregation suppression score,[8],0.328
same,inhibition,[10],-3.21% (inactive)
same,red/green cell ratio (normalised),[11],0.97 (inactive)
same,normalised cell number,[11]; [32],1.12
same,normalised cell number,[11]; [33],1.08
same,luciferase signal,[12],28 AU (inactive)
COc1c2ccoc2nc2c(OC)c(OCC(O)C(C)(C)O)ccc12 (configuration not stated),fluorescence slope change,[13],3.7% (inactive)
same,survival,[14],4.17 (inactive)
same,inhibition,[10],-4.68% (inactive)
same,red/green cell ratio (normalised),[11],0.91 (inactive)
same,normalised cell number,[11]; [32],1
same,normalised cell number,[11]; [33],0.92
same,luciferase signal,[12],28 AU (inactive)
C[C@]12CCC3c4ccc(OS(=O)(=O)O)cc4CCC3C1CC[C@H]2O (some centres not stated),inhibition,[1],8.2%
same,score,[2],1.49
same,rescue above control,[3],11.3
same,cytochrome c release ratio,[4],0.9
same,inhibition of aggregation,[5],68.5%
same,glutamate uptake change,[6],-12.2%
same,inclusion score,[7],2
same,aggregation suppression score,[8],1.25
same,inhibition,[10],3.17% (inactive)
same,red/green cell ratio (normalised),[11],0.87 (inactive)
same,normalised cell number,[11]; [32],1.3
same,normalised cell number,[11]; [33],1.13
CCC(C)C(NC)C(=O)O (configuration not stated),inhibition,[10],-6.91% (inactive)
same,red/green cell ratio (normalised),[11],1.02 (inactive)
same,normalised cell number,[11]; [32],1.08
same,normalised cell number,[11]; [33],1.11
same,luciferase signal,[12],68 AU (inactive)
COc1cc(/C=C/C(=O)O)cc(OC)c1OC,inhibition,[10],-1.71% (inactive)
same,red/green cell ratio (normalised),[11],0.99 (inactive)
same,normalised cell number,[11]; [32],1.06
same,normalised cell number,[11]; [33],1.04
same,luciferase signal,[12],52 AU (inactive)
O=C(O)c1cc([N+](=O)[O-])ccc1NCCCc1ccccc1,inhibition,[1],58.5%
same,score,[2],0.73
same,rescue above control,[3],1.37
same,cytochrome c release ratio,[4],0.78
same,inhibition of aggregation,[5],4.16%
same,glutamate uptake change,[6],5.28%
same,inclusion score,[7],2
same,aggregation suppression score,[8],0.265
same,period change,[15],0.025 h (inactive)
same,inhibition,[16],-4% (inactive)
same,fluorescence ratio (interference),[17],1 (inactive)
same,inhibition,[10],11.2% (inactive)
same,remaining activity,[18],93.2% (inactive)
same,fold change,[19]; [34],1.03 (inactive) and 0.858 (inactive) and 0.935 (inactive)
same,fold change,[19]; [35],1.22 and 0.934 and 0.883
same,cell count,[19]; [36],10800 and 5570 and 8160
same,cell count,[19]; [37],10500 and 6480 and 8730
same,fold fluorescence,[20],4.56 [at 166.5 µM] (inactive)
same,outcome,[21],inactive
same,z-score,[22],0.305 (inactive) and -0.425 (inactive)
NC1=NCCN1CC(=O)O,inhibition,[1],26.8%
same,score,[2],1.43
same,rescue above control,[3],1.68
same,cytochrome c release ratio,[4],1.01
same,inhibition of aggregation,[5],80.3%
same,glutamate uptake change,[6],12.9%
same,inclusion score,[7],2
same,aggregation suppression score,[8],0.99
same,parasite load remaining,[9],89.9% (inactive)
same,viability,[9],69.9%
same,inhibition,[10],-2.27% (inactive)
same,red/green cell ratio (normalised),[11],0.92 (inactive)
same,normalised cell number,[11]; [32],1.1
same,normalised cell number,[11]; [33],1.01
same,luciferase signal,[12],48 AU (inactive)
CCOC(=O)[C@H](CCc1ccccc1)N[C@H](C)C(=O)N1C2CCCCC2C[C@H]1C(=O)O (some centres not stated),parasite load remaining,[9],125% (inactive)
same,viability,[9],94.3%
same,inhibition,[10],7.88% (inactive)
same,red/green cell ratio (normalised),[11],0.91 (inactive)
same,normalised cell number,[11]; [32],1.03
same,normalised cell number,[11]; [33],0.93
C[C@@]12C(=O)OC(=O)[C@]1(C)[C@H]1CC[C@@H]2O1,parasite load remaining,[9],-0.2% (inactive)
same,viability,[9],9.1%
same,inhibition,[10],-26.6% (inactive)
same,remaining activity,[18],119% (inactive)
same,AC50,[23],2630 nM (active)
same,AC50,[24],2950 nM (active)
same,AC50,[25],1860 nM (active)
same,AC50,[26],2350 nM (active)
same,IC50,[27],2950 nM (active)
same,fold change,[19]; [34],0.592 (active) and 1.01 (inactive)
same,fold change,[19]; [35],2.6 and 1.41
same,cell count,[19]; [36],223 and 535
same,cell count,[19]; [37],376 and 530
same,luciferase signal,[12],52 AU (inactive)
same,z-score,[22],-0.755 (inactive)
CCCC(=O)Nc1ncnc2c1ncn2[C@@H]1O[C@@H]2COP(=O)(O)O[C@H]2[C@H]1OC(=O)CCC,inhibition,[10],10.5% (inactive)
same,remaining activity,[18],106% (inactive)
same,fold change,[19]; [34],1.04 (inactive) and 0.902 (inactive)
same,fold change,[19]; [35],0.758 and 0.739
same,cell count,[19]; [36],5610 and 9020
same,cell count,[19]; [37],5380 and 10000
same,fold fluorescence,[20],10.2 [at 101.8 µM] (inactive)
same,remaining NAD,[28],10 nM (inactive)
same,luciferase signal,[12],68 AU (inactive)
same,z-score,[22],0.335 (inactive)
CCOC(=O)C1=C(O)C(=O)N(Cc2ccccc2)C1,inhibition,[10],-9.58% (inactive)
same,remaining activity,[18],101% (inactive)
same,outcome,[23],inactive
same,outcome,[29],inactive
same,outcome,[30],inactive
same,outcome,[25],inactive
same,outcome,[31],inactive
same,outcome,[26],inactive
same,fold change,[19]; [34],0.926 (inactive) and 0.964 (inactive)
same,fold change,[19]; [35],1.46 and 1.07
same,cell count,[19]; [36],9870 and 8960
same,cell count,[19]; [37],10700 and 9300
same,outcome,[21],inactive
same,z-score,[22],0.685 (inactive) and -0.055 (inactive)

# — PubChem BioAssay
